Source: PubChem BioAssay AID1159580 (chemical genetic matrix, 2015)
The whole screen tested about 5,500 compounds, of which about 2,000 (36%) were called active. About 18% were inconclusive and are not listed. Cut-off read from the data, not from the text of the source: active = normalized growth mostly below about 0.91 (no sharp cut-off); inconclusive = no clear call, values can overlap the other calls; inactive = mostly above about 0.92. The list shows a part of the results.

Assay: chemical genetic growth profiling, strain panel (AID 1159580);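 note: tested at 20 µM; growth read once vehicle control cultures reached saturation at 30 °C; 1 = growth at the plate median or of vehicle wells; lower values mean less growth of the strain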
Settings: growth OD

Measured: normalized growth

Cn1c([N+](=O)[O-])cnc1COC(N)=O
inactive: S. cerevisiae deletion strains, locus YJR075W, strain HOC1, active compounds read low 1.02 | S. cerevisiae deletion strains, locus YKL009W, strain mrt4, active compounds read low 1.01 | S. cerevisiae deletion strains, locus YKL068W, active compounds read low 0.991 | S. cerevisiae deletion strains, locus YKL085W, strain MDH1 (second series), active compounds read low 0.994 | S. cerevisiae deletion strains, locus YKL085W, strain MDH1, active compounds read low 0.994 | S. cerevisiae deletion strains, locus YKL160W, strain elf1, active compounds read low 1.02 | S. cerevisiae deletion strains, locus YKL190W, strain CNB1, active compounds read low 1 | S. cerevisiae deletion strains, locus YKR001C, strain vps1, active compounds read low 0.976 | S. cerevisiae deletion strains, locus YKR026C, strain gcn3, active compounds read low 0.998 | S. cerevisiae deletion strains, locus YKR091W, strain srl3, active compounds read low 0.998 | S. cerevisiae deletion strains, locus YLL001W, strain dnm1, active compounds read low 1.03 | S. cerevisiae deletion strains, locus YLL026W, active compounds read low 1 | S. cerevisiae deletion strains, locus YLL041C, strain sdh2, active compounds read low 0.993 | S. cerevisiae deletion strains, locus YLR027C, strain aat2, active compounds read low 1.01 | S. cerevisiae deletion strains, locus YLR039C, strain RIC1, active compounds read low 1.02 | S. cerevisiae deletion strains, locus YLR058C, strain SHM2, active compounds read low 1.01 | S. cerevisiae deletion strains, locus YLR102C, strain apc9, active compounds read low 0.986 | S. cerevisiae deletion strains, locus YLR113W, strain HOG1, active compounds read low 1.03 | S. cerevisiae deletion strains, locus YLR221C, strain rsa3, active compounds read low 0.978 | S. cerevisiae deletion strains, locus YLR258W, strain gsy2, active compounds read low 1.02 | S. cerevisiae deletion strains, locus YLR262C, strain YPT6 (second series), active compounds read low 1 | S. cerevisiae deletion strains, locus YLR262C, strain YPT6, active compounds read low 1.05 | S. cerevisiae deletion strains, locus YLR268W, strain sec22, active compounds read low 0.991 | S. cerevisiae deletion strains, locus YLR320W, strain mms22, active compounds read low 0.983 | S. cerevisiae deletion strains, locus YLR330W, strain CHS5, active compounds read low 1.01 | S. cerevisiae deletion strains, locus YLR342W, strain FKS1 (second series), active compounds read low 0.982 | S. cerevisiae deletion strains, locus YLR342W, strain FKS1, active compounds read low 0.998 | S. cerevisiae deletion strains, locus YLR357W, strain rsc2, active compounds read low 0.989 | S. cerevisiae deletion strains, locus YLR370C, strain arc18, active compounds read low 1.02 | S. cerevisiae deletion strains, locus YLR371W, strain rom2, active compounds read low 0.988 | S. cerevisiae deletion strains, locus YLR384C, strain iki3, active compounds read low 1 | S. cerevisiae deletion strains, locus YLR418C, strain cdc73, active compounds read low 0.962 | S. cerevisiae deletion strains, locus YML016C, strain PPZ1, active compounds read low 1 | S. cerevisiae deletion strains, locus YML032C, strain rad52, active compounds read low 0.984 | S. cerevisiae deletion strains, locus YML120C, strain ndi1, active compounds read low 0.999 | S. cerevisiae deletion strains, locus YML124C, strain tub3, active compounds read low 0.99 | S. cerevisiae deletion strains, locus YMR058W, strain fet3, active compounds read low 1.01 | S. cerevisiae deletion strains, locus YMR078C, strain ctf18, active compounds read low 0.983 | S. cerevisiae deletion strains, locus YMR125W, strain sto1, active compounds read low 0.991 | S. cerevisiae deletion strains, locus YMR129W, active compounds read low 1.01 | S. cerevisiae deletion strains, locus YMR205C, strain PFK2, active compounds read low 0.982 | S. cerevisiae deletion strains, locus YMR223W, strain ubp8, active compounds read low 0.994 | S. cerevisiae deletion strains, locus YMR231W, strain pep5, active compounds read low 1.01 | S. cerevisiae deletion strains, locus YMR263W, strain SAP30, active compounds read low 1.01 | S. cerevisiae deletion strains, locus YMR307W, strain GAS1, active compounds read low 0.981 | S. cerevisiae deletion strains, locus YNL067W, strain RPL9B, active compounds read low 1.01 | S. cerevisiae deletion strains, locus YNL071W, strain lat1, active compounds read low 1 | S. cerevisiae deletion strains, locus YNL153C, strain GIM3, active compounds read low 1.01 | S. cerevisiae deletion strains, locus YNL183C, strain NPR1, active compounds read low 0.957 | S. cerevisiae deletion strains, locus YNL209W, strain ssb2, active compounds read low 1.01 | S. cerevisiae deletion strains, locus YNL233W, strain BNI4, active compounds read low 1.01 | S. cerevisiae deletion strains, locus YNL248C, strain rpa49, active compounds read low 0.995 | S. cerevisiae deletion strains, locus YNL250W, strain rad50, active compounds read low 0.986 | S. cerevisiae deletion strains, locus YNL271C, strain bni1, active compounds read low 0.978 | S. cerevisiae deletion strains, locus YNL298W, strain CLA4, active compounds read low 0.988 | S. cerevisiae deletion strains, locus YNL307C, strain MCK1, active compounds read low 0.984 | S. cerevisiae deletion strains, locus YNL322C, strain KRE1 (second series), active compounds read low 1.02 | S. cerevisiae deletion strains, locus YNR049C, strain mso1, active compounds read low 1.01 | S. cerevisiae deletion strains, locus YNR052C, strain pop2, active compounds read low 0.989 | S. cerevisiae deletion strains, locus YOL006C, strain TOP1, active compounds read low 1.05 | S. cerevisiae deletion strains, locus YOL012C, strain htz1 0.743 | S. cerevisiae deletion strains, locus YOL147C, strain pex11, active compounds read low 0.981 | S. cerevisiae deletion strains, locus YOR001W, strain rrp6, active compounds read low 0.963 | S. cerevisiae deletion strains, locus YOR061W, strain CKA2, active compounds read low 1.01 | S. cerevisiae deletion strains, locus YOR069W, strain VPS5, active compounds read low 1 | S. cerevisiae deletion strains, locus YOR070C, strain gyp1, active compounds read low 0.996 | S. cerevisiae deletion strains, locus YOR080W, strain dia2, active compounds read low 1.01 | S. cerevisiae deletion strains, locus YOR083W, strain WHI5, active compounds read low 1.03 | S. cerevisiae deletion strains, locus YOR106W, strain vam3, active compounds read low 1.03 | S. cerevisiae deletion strains, locus YOR136W, strain idh2, active compounds read low 0.978 | S. cerevisiae deletion strains, locus YOR144C, strain elg1, active compounds read low 0.972 | S. cerevisiae deletion strains, locus YOR184W, strain ser1, active compounds read low 1.01 | S. cerevisiae deletion strains, locus YOR231W, strain MKK1, active compounds read low 0.997 | S. cerevisiae deletion strains, locus YOR265W, strain rbl2, active compounds read low 1 | S. cerevisiae deletion strains, locus YOR270C, strain vph1, active compounds read low 1 | S. cerevisiae deletion strains, locus YOR290C, strain snf2, active compounds read low 1.03 | S. cerevisiae deletion strains, locus YOR316C, strain cot1, active compounds read low 0.993 | S. cerevisiae deletion strains, locus YPL051W, strain arl3, active compounds read low 1.03 | S. cerevisiae deletion strains, locus YPL078C, strain atp4, active compounds read low 1.03 | S. cerevisiae deletion strains, locus YPL106C, strain sse1, active compounds read low 1.02 | S. cerevisiae deletion strains, locus YPL240C, strain hsp82, active compounds read low 1.01 | S. cerevisiae deletion strains, locus YPL241C, strain CIN2, active compounds read low 1.01 | S. cerevisiae deletion strains, locus YPL256C, strain CLN2, active compounds read low 0.999 | S. cerevisiae deletion strains, locus YPR119W, strain clb2, active compounds read low 0.981 | S. cerevisiae deletion strains, locus YPR141C, strain kar3, active compounds read low 0.983 | S. cerevisiae deletion strains, locus YPR163C, strain tif3, active compounds read low 0.99 | S. cerevisiae deletion strains, locus YPR167C, strain met16, active compounds read low 0.992 | S. cerevisiae deletion strains, strain wtn01, active compounds read low 0.984 | S. cerevisiae strains, strain wild type, active compounds read low 1.01
